Screening results as filed in PubChem BioAssay.
TLR9-MyD88 inh: blocks human TLR9 binding to MyD88 | AID 504734 | 340,000 tested, 0.21% active | CHO BLA complementation TLR9-MyD88, CCF4 FRET ratio | Q9NR96+Q99836 | inhibition, % at 4.98 µM;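 active = inhibition above the mean over all tested compounds plus 3 SD, cut at about 21% in these data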
TLR4 MyD88 comp: TLR4-MyD88 interaction inhibition in cells. 200,000 tested, 0.18% active. HeLa CL3-4 TLR4/MyD88 BLA complementation, FRET ratio. inhibition, % at 8.4 µM. AID 861. O00206+Q99836; in the data active = inhibition above about 25%
Target sequence (O00206 whole entry, looked up): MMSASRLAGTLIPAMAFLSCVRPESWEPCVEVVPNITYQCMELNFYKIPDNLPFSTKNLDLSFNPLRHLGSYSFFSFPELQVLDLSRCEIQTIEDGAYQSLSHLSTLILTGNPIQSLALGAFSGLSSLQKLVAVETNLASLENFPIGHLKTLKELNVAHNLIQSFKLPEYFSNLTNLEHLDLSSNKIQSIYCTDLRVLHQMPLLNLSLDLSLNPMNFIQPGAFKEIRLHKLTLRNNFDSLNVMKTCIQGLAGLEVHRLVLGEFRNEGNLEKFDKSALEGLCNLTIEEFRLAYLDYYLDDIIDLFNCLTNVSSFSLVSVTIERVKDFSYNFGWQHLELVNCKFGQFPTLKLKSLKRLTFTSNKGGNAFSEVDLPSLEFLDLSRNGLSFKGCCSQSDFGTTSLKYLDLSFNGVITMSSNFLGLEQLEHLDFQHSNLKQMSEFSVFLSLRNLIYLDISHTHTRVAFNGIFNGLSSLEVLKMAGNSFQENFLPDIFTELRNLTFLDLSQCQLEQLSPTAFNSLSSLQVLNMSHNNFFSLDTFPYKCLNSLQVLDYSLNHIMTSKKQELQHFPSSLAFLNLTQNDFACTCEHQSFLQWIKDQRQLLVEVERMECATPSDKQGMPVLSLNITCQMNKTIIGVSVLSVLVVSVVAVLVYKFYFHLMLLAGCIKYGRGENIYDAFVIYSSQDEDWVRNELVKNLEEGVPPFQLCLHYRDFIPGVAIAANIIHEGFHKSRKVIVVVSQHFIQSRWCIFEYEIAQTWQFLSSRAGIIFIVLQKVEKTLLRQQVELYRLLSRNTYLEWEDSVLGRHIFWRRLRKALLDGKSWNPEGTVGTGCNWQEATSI
Target sequence (Q99836 whole entry, looked up): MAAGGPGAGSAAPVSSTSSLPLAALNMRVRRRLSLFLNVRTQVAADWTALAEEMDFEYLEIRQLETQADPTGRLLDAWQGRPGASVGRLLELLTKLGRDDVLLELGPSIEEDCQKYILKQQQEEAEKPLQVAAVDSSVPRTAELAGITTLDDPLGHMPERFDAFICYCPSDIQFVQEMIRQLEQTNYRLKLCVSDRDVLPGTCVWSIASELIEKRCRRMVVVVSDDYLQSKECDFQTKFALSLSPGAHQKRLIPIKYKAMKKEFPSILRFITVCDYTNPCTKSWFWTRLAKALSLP
PRMT1 FP inh: blocks human protein arginine methyltransferase 1 | Q99873 | recombinant PRMT1, activity-based probe fluorescence polarization | inhibition, % at 2.79 µM | 370,000 tested, 1.3% active;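 active = inhibition above about 21% made by adding two undisclosed values, limit read from the data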
Exocytosis inh: lytic granule exocytosis inhibition; inhibition, % at 10 µM; TALL-104 LAMP-1 surface exposure, flow cytometry; cells stimulated with thapsigargin and PMA; 360,000 tested, 0.66% active;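 active = inhibition above about 55%, limit read from the data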
NOD2-RIPK2 inh: blocks binding of human NOD2 to RIPK2 | 360,000 tested, 0.38% active | CHO BLA complementation NOD2-RIPK2, CCF4 ratio | O43353 | inhibition, % at 4.98 µM; in the data active = inhibition above about 21%
ABHD5-PLIN5 inh: ABHD5-PLIN5 protein interaction inhibition. Split G. princeps luciferase complementation, luminescence, 4 h. 360,000 tested, 0.78% active. Q00G26+Q8WTS1. inhibition, % at 4 µM. AID 602281;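 active = inhibition above the mean inhibition across every tested compound plus 3 SD, cut at about 22% in these data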
Granule exo CP1: blocks lytic granule exocytosis; AID 651954; inhibition, % at 10 µM; TALL-104 cells, LAMP-1 externalization, flow cytometry; stimulated with PMA plus thapsigargin; 1,500 tested, 11% active; shares compounds with Exocytosis inh; in the data active = inhibition above about 60%
A number is an active result. Compounds with a hit are over-represented: about 2.6% of the library has one in this group of screens.

`O=C(O)c1cccc(S(=O)(=O)Nc2ccc3[nH]c(=O)[nH]c3c2)c1` gave TLR9-MyD88 inh inactive, PRMT1 FP inh inactive, Exocytosis inh inactive, NOD2-RIPK2 inh inactive and ABHD5-PLIN5 inh inactive.
`COCc1cc(N2CCNC[C@H]2C)ccc1N1CCN(Cc2ccccc2)[C@@H](C)C1` gave PRMT1 FP inh inactive.
Screening Cc1nc(SCc2ccc(O)c([N+](=O)[O-])c2)n[nH]1 returned TLR9-MyD88 inh inactive, TLR4 MyD88 comp inactive, PRMT1 FP inh inactive, Exocytosis inh inactive, NOD2-RIPK2 inh inactive and ABHD5-PLIN5 inh inactive.
Screening Cc1c(C(=O)N(C)C2CCCCC2)sc2ncnc(N3CCN(c4ccccc4F)CC3)c12 returned TLR9-MyD88 inh inactive, Exocytosis inh 85, NOD2-RIPK2 inh inactive, ABHD5-PLIN5 inh inactive and Granule exo CP1 inactive.
For COc1ccc(C)cc1NC(=O)c1nn(-c2ccccc2)cc1OC the results were TLR9-MyD88 inh inactive, PRMT1 FP inh inactive, Exocytosis inh 100, NOD2-RIPK2 inh inactive, ABHD5-PLIN5 inh inactive and Granule exo CP1 inactive.
Screening COCCCNC(=O)c1oc(=O)c2ccccc2c1-c1ccc(C)cc1 returned PRMT1 FP inh inactive.
`CCCCn1c(NS(=O)(=O)c2ccc(C)cc2)c(S(=O)(=O)c2ccccc2)c2nc3ccccc3nc21` gave TLR9-MyD88 inh inactive, TLR4 MyD88 comp inactive, PRMT1 FP inh inactive, Exocytosis inh 68, NOD2-RIPK2 inh inactive, ABHD5-PLIN5 inh inactive and Granule exo CP1 inactive.
For CCOc1ccccc1N(CC(=O)NC1CCCCC1)S(=O)(=O)c1ccccc1 the results were TLR9-MyD88 inh inactive, PRMT1 FP inh inactive, Exocytosis inh 70, NOD2-RIPK2 inh inactive, ABHD5-PLIN5 inh inactive and Granule exo CP1 inactive.
`Cc1onc(-c2ccccc2Cl)c1C(=O)N1CCC(Cc2ccccc2)CC1` gave TLR9-MyD88 inh inactive, PRMT1 FP inh inactive, Exocytosis inh 84, NOD2-RIPK2 inh inactive, ABHD5-PLIN5 inh inactive and Granule exo CP1 inactive.
For O=[N+]([O-])c1ccccc1/C=C/C=Nn1c(-c2ccc(F)cc2)n[nH]c1=S the results were PRMT1 FP inh inactive.
Screening S=C1NCCN1c1ccc(Cl)cc1 returned PRMT1 FP inh inactive.
`Cc1cc(=O)n2[nH]c(Nc3cccc(Cl)c3)nc2n1` gave TLR9-MyD88 inh inactive, PRMT1 FP inh inactive, Exocytosis inh inactive, NOD2-RIPK2 inh inactive and ABHD5-PLIN5 inh inactive.
Screening CC(C)CNC(=O)OCc1cn(Cc2cccc(F)c2F)nn1 returned PRMT1 FP inh inactive.
`COc1c2ccoc2c(OC[C@@H](O)C(C)(C)O)c2oc(=O)ccc12` gave TLR9-MyD88 inh inactive, TLR4 MyD88 comp inactive, PRMT1 FP inh inactive, Exocytosis inh 63, NOD2-RIPK2 inh inactive, ABHD5-PLIN5 inh inactive and Granule exo CP1 inactive.
`CN(CCOc1ccccc1)CC(=O)Nc1ccc([N+](=O)[O-])cc1Cl` gave TLR9-MyD88 inh inactive, TLR4 MyD88 comp inactive, PRMT1 FP inh inactive, Exocytosis inh 73, NOD2-RIPK2 inh inactive, ABHD5-PLIN5 inh inactive and Granule exo CP1 inactive.
`CCCCn1c2c(c(=N)c3c1CCC3)CCC2` gave TLR9-MyD88 inh inactive, TLR4 MyD88 comp inactive, PRMT1 FP inh inactive, Exocytosis inh inactive, NOD2-RIPK2 inh inactive and ABHD5-PLIN5 inh inactive.
`Nc1cccnc1S(=O)(=O)c1ccccc1` gave TLR9-MyD88 inh inactive, PRMT1 FP inh inactive, Exocytosis inh inactive, NOD2-RIPK2 inh inactive and ABHD5-PLIN5 inh inactive.
Screening O=C1C(=O)N(C/C=C/c2ccccc2)c2ccccc21 returned TLR9-MyD88 inh inactive, PRMT1 FP inh inactive, Exocytosis inh 62, NOD2-RIPK2 inh inactive, ABHD5-PLIN5 inh inactive and Granule exo CP1 inactive.
`O=S1(=O)N[C@@H](Cc2ccccc2)COc2cccc(NCCO)c21` gave PRMT1 FP inh inactive.
For CN1CCN(CCCNC(=O)c2ccc(/C=C3\Sc4ccccc4N(Cc4ccc(F)cc4)C3=O)cc2)CC1 the results were TLR9-MyD88 inh inactive, TLR4 MyD88 comp inactive, PRMT1 FP inh inactive, Exocytosis inh 64, NOD2-RIPK2 inh inactive, ABHD5-PLIN5 inh inactive and Granule exo CP1 77.
Screening COc1ccc(C(CCNCc2ccc(OC(C)C)cc2)C(C)C)cc1 (stereo not given) returned PRMT1 FP inh inactive, Exocytosis inh 78, NOD2-RIPK2 inh inactive, ABHD5-PLIN5 inh inactive and Granule exo CP1 inactive.
COc1ccc(CNC(=O)c2cc(-c3ccccc3)c(N3CCOCC3)s2)cc1OC was read as PRMT1 FP inh inactive.
O=C(CSc1nnc(CNC(=O)c2ccco2)o1)Nc1ccccc1 was read as TLR9-MyD88 inh inactive, TLR4 MyD88 comp inactive, PRMT1 FP inh inactive, Exocytosis inh inactive, NOD2-RIPK2 inh inactive and ABHD5-PLIN5 inh inactive.
O=C(Nc1ccccc1[N+](=O)[O-])NC1CCCCN(Cc2cccc(Cl)c2)C1=O (stereo not given) was read as PRMT1 FP inh inactive.
`Cc1ccc2c(CN(C)Cc3ccc(OC(F)F)cc3)cc(=O)oc2c1C` gave TLR9-MyD88 inh inactive, PRMT1 FP inh inactive, Exocytosis inh 84, NOD2-RIPK2 inh inactive, ABHD5-PLIN5 inh inactive and Granule exo CP1 inactive.
Screening C[C@H](c1ccccc1)N1C[C@H](COCc2ccccc2)Oc2cc(N3CC[C@H](N(C)C)C3)ccc2S1(=O)=O returned PRMT1 FP inh inactive, Exocytosis inh 68, NOD2-RIPK2 inh inactive, ABHD5-PLIN5 inh inactive and Granule exo CP1 inactive.
For CC(C)(C)NC(=O)C(c1cc2ccccc2o1)n1c(=O)c(-c2ccccc2)nc2ccccc21 (stereo not given) the results were PRMT1 FP inh inactive, Exocytosis inh inactive, NOD2-RIPK2 inh inactive and ABHD5-PLIN5 inh inactive.
For COc1ccccc1OCCn1cc(C(=O)C(C)C)c2ccccc21 the results were TLR9-MyD88 inh inactive, PRMT1 FP inh inactive, Exocytosis inh 60, NOD2-RIPK2 inh inactive, ABHD5-PLIN5 inh inactive and Granule exo CP1 inactive.
Screening CCOC(=O)c1ccc2c(c1)C1C=CCC1C(C(=O)O)N2 (stereo not given) returned TLR4 MyD88 comp inactive.
Screening CSc1n[nH]c(-c2cccs2)n1 returned PRMT1 FP inh inactive.
COCCCN1C(=O)[C@H](CC(=O)NCCC(C)C)[C@]2(C(=O)OC)CCCCC=C12 was read as PRMT1 FP inh inactive.
